Data: PubChem BioAssay (NCATS)
Several values for one entry are separate records, joined by “and”; a condition that tells them apart may be missing. Equal entries are not always repeated. Inconclusive results are not listed. A call without a number means that no potency is given here. Where a structure was tested more than once in an assay, its records may differ in their call. Activity calls are given as the source filed them. Unless noted, the call rests on the fitted dose curve; in most records, active means well fitted curve in the direction sought with a large enough effect; inconclusive means small, poorly fitted or top-dose-only effect, or another doubt; inactive means no such curve, though single readings can be large; an effect the other way counts as inactive or inconclusive.

Experiment: P-glycoprotein substrates identified in KB-3-1 adenocarcinoma cell line, qHTS therapeutic library screen (AID 1346986); further: nearly all actives have a fitted effect of over 60% in size
Details: KB-3-1 parental cells viability, CellTiter-Glo, 72 h; at 44.5 µM (top of the series)
Outline: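 Counter-screen: cherry-picked hits retested in the KB pair and in HEK-293 pcDNA/MDR-19 cells ± tariquidar. Primary screen used 72 h CellTiter-Glo viability in KB-3-1 and KB-8-5-11.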
For `CNC1CCCN(c2c(F)cc3c(=O)c(C(=O)O)cn(C4CC4)c3c2OC)C1` (configuration not stated), the outcome was “inactive”. In the case of `COc1nc(N)nc2c1ncn2[C@@H]1O[C@H](CO)[C@@H](O)[C@@H]1O`, the outcome is reported as “inactive”. With `OCc1ccc(-c2nn(Cc3ccccc3)c3ccccc23)o1` the outcome was “inactive”. For `CC(C)OC(=O)OCOP(=O)(CO[C@H](C)Cn1cnc2c(N)ncnc21)OCOC(=O)OC(C)C`, the outcome was “inactive”. With `CN1CCN(c2c(F)cc3c(=O)c(C(=O)O)cn4c3c2OCN4C)CC1` the outcome was “inactive”. With `COC(c1ccccc1)(c1ccccc1)[C@H](Oc1nc(C)cc(C)n1)C(=O)O` the outcome was “inactive”. With `O=C(O)CSCC(=O)NC1CCSC1=O` (configuration not stated) the outcome was “inactive”. In the case of `CCCCOc1ccc(CC(=O)NO)cc1`, the outcome is reported as “inactive”.

Experiment: P-glycoprotein substrates identified in KB-8-5-11 adenocarcinoma cell line, qHTS therapeutic library screen (AID 1346987); further: nearly all actives have a fitted effect of over 65% in size; further: potency means the concentration at half of the fitted maximal effect
Details: KB-8-5-11 (P-gp overexpressing) viability, CellTiter-Glo, 72 h; series mostly up to 44.5 µM; activity change, negative = cytotoxicity: at the top concentration
Outline: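 KB-8-5-11: colchicine-selected sub-line of KB-3-1 over-expressing P-gp; assay medium lacked colchicine. 72 h drug exposure at 37 degree C, CellTiter-Glo.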
In the case of `O[C@@H](CNC[C@H](O)[C@H]1CCc2cc(F)ccc2O1)[C@@H]1CCc2cc(F)ccc2O1`, the Potency is reported as 20.9 µM (active). With `CNS(=O)(=O)Cc1ccc2[nH]cc(CCN(C)C)c2c1` the Potency was “inactive”. In the case of `N[C@@H](Cc1ccc(O)c(O)c1)C(=O)O`, the “activity change, negative = cytotoxicity” value is reported as 5.22% (inactive). In the case of `Nc1nc(N)c2nc(CNc3ccc(C(=O)NC(CCC(=O)O)C(=O)O)cc3)cnc2n1` (configuration not stated), the Potency is reported as 0.0372 µM (active). With `NC(=O)c1ccc2[nH]ccc2c1` the “activity change, negative = cytotoxicity” value was 3.3% (inactive). With `CC(N)C12CC3CC(CC(C3)C1)C2` (configuration not stated) the Potency was “inactive”. In the case of `CO[C@@H]1[C@@H](OC(N)=O)[C@@H](O)[C@H](Oc2ccc3c(O)c(NC(=O)c4ccc(O)c(CC=C(C)C)c4)c(=O)oc3c2C)OC1(C)C`, the Potency is reported as “inactive”. For `CCN(CC)CC#CCOC(=O)C(O)(c1ccccc1)C1CCCCC1` (configuration not stated), the “activity change, negative = cytotoxicity” value was -25.8% (inactive). In the case of `CC(C)NCC(O)c1ccc(NS(C)(=O)=O)cc1` (configuration not stated), the Potency is reported as “inactive”. With `CCOC(=O)c1ccc(OC(=O)CCCCCN=C(N)N)cc1` the Potency was “inactive”. With `CCc1c2c(nc3ccc(OC(=O)N4CCC(N5CCCCC5)CC4)cc13)-c1cc3c(c(=O)n1C2)COC(=O)[C@]3(O)CC` the “activity change, negative = cytotoxicity” value was 2.13% (inactive). For `CC1(C)[C@H](C(=O)O)N2C(=O)C[C@H]2S1(=O)=O`, the Potency was “inactive”. For `CO[C@@]12[C@H](COC(N)=O)C3=C(C(=O)C(C)=C(N)C3=O)N1C[C@@H]1N[C@@H]12`, the Potency was “inactive and 16.6 µM (active)”. With `CNC1CCCN(c2c(F)cc3c(=O)c(C(=O)O)cn(C4CC4)c3c2OC)C1` (configuration not stated) the “outcome” value was “inactive”. For `NC(N)=NC(N)=NCCc1ccccc1`, the Potency was “inactive”. With `COc1nc(N)nc2c1ncn2[C@@H]1O[C@H](CO)[C@@H](O)[C@@H]1O` the “outcome” value was “inactive”. With `COC(=O)Nc1nc2ccc(C(=O)c3ccccc3)cc2[nH]1` the Potency was 699 nM (active) and 2.96 µM (active). For `CC(C)OC(=O)OCOP(=O)(CO[C@H](C)Cn1cnc2c(N)ncnc21)OCOC(=O)OC(C)C`, the “activity change, negative = cytotoxicity” value was 2.89% (inactive). With `CC(=O)[C@H]1CC[C@H]2[C@@H]3CCC4=CC(=O)CC[C@]4(C)[C@H]3CC[C@]12C` the Potency was 11.8 µM (active). With `CC[C@H](NC(C)C)[C@H](O)c1ccc(O)c2[nH]c(=O)ccc12` the “outcome” value was “inactive”. For `CN1CCN(c2c(F)cc3c(=O)c(C(=O)O)cn4c3c2OCN4C)CC1`, the Potency was “inactive”. For `CCCCS(=N)(=O)CCC(N)C(=O)O` (configuration not stated), the “outcome” value was “inactive”. With `Oc1c(Cl)cc(Cl)c2cccnc12` the Potency was 1.46 µM (active). In the case of `CCCCCCNC(=O)n1cc(F)c(=O)[nH]c1=O`, the Potency is reported as 6.51 µM (active). In the case of `COC(c1ccccc1)(c1ccccc1)[C@H](Oc1nc(C)cc(C)n1)C(=O)O`, the Potency is reported as “inactive”. With `CC1CC2C3CCC4=CC(=O)C=C[C@]4(C)[C@@]3(F)[C@@H](O)C[C@]2(C)[C@@]1(O)C(=O)CO` (some centres not stated) the “activity change, negative = cytotoxicity” value was 9.41% (inactive). For `OC(Cn1cncn1)(Cn1cncn1)c1ccc(F)cc1F`, the Potency was “inactive”. In the case of `O=C(O)C1CCCN(CCC=C(c2ccccc2)c2ccccc2)C1` (configuration not stated), the “outcome” value is reported as “inactive”. For `COc1cc(NCc2ccc3nc(N)nc(N)c3c2C)cc(OC)c1OC`, the Potency was “inactive and 5.8 µM (active)”. With `CNCC[C@H](Oc1cccc2ccccc12)c1cccs1` the “activity change, negative = cytotoxicity” value was -117% (inactive). With `O=C(O)CSCC(=O)NC1CCSC1=O` (configuration not stated) the “activity change, negative = cytotoxicity” value was 0.891% (inactive). In the case of `Clc1ccccc1CN1CCc2sccc2C1`, the Potency is reported as “inactive”. With `N=C(N)c1ccc(OCCCCCOc2ccc(C(=N)N)cc2)cc1` the Potency was “inactive”. In the case of `NCCCC(O)(P(=O)(O)O)P(=O)(O)O`, the Potency is reported as “inactive”. With `COc1cc2ncnc(Nc3cccc(Cl)c3)c2cc1OC` the Potency was 8.33 µM (active) and 16.4 µM (active).

Experiment: Natriuretic polypeptide receptor (hNpr1) antagonism - Pilot counterscreen GloSensor control cell line (AID 1347045; calls by dose curve)
Details: HEK293 cGMP GloSensor cells, SNP-stimulated luminescence, 20 min; series mostly up to 38.3 µM; activity change, negative = inhibition: at the top concentration
Outline: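 HEK293 cells carrying the GloSensor cGMP sensor (GIP/pGS-40F) were loaded with 2% GloSensor reagent for 2 h, exposed to compounds for 30 min, and then stimulated with 50 uM sodium nitroprusside for 20 min at room temperature.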
In the case of `N[C@@H](Cc1ccc(O)c(O)c1)C(=O)O`, the “activity change, negative = inhibition” value is reported as 4.55% (inactive). In the case of `Nc1nc(N)c2nc(CNc3ccc(C(=O)NC(CCC(=O)O)C(=O)O)cc3)cnc2n1` (configuration not stated), the “activity change, negative = inhibition” value is reported as 22.6% (inactive). In the case of `NC(=O)c1ccc2[nH]ccc2c1`, the “activity change, negative = inhibition” value is reported as 9.87% (inactive). In the case of `CC(C)NCC(O)c1ccc(NS(C)(=O)=O)cc1` (configuration not stated), the “activity change, negative = inhibition” value is reported as -0.724% (inactive). With `OCc1ccc(-c2nn(Cc3ccccc3)c3ccccc23)o1` the “activity change, negative = inhibition” value was 82.9% (inactive). In the case of `CCCCS(=N)(=O)CCC(N)C(=O)O` (configuration not stated), the “activity change, negative = inhibition” value is reported as -0.115% (inactive). With `CC1CC2C3CCC4=CC(=O)C=C[C@]4(C)[C@@]3(F)[C@@H](O)C[C@]2(C)[C@@]1(O)C(=O)CO` (some centres not stated) the “activity change, negative = inhibition” value was 5.49% (inactive). With `O=C(O)C1CCCN(CCC=C(c2ccccc2)c2ccccc2)C1` (configuration not stated) the “activity change, negative = inhibition” value was 2.64% (inactive). In the case of `COc1cc2ncnc(Nc3cccc(Cl)c3)c2cc1OC`, the “activity change, negative = inhibition” value is reported as 17.1% (inactive).
